Among the data in ChEMBL document CHEMBL3988442, “University of Dundee, Small-Polar-MMV Screening Library” (2021) are Percent Effect values, retold here.

For some assays here: Results with a measured potency or affinity are listed apart.

Common to all, as to parameters: scale not given: direction of the effect not stated beside the values
The target in experiment [1] is Protein translocase subunit SecA (Escherichia coli (strain K12)) (UniProt P10408). As to the kind of experiment: Assay to Identify E. coli SecA ATPase Inhibitors. The experiment is classed as functional. The conditions noted are these: 30 µM.
Sequence of Protein translocase subunit SecA (Escherichia coli (strain K12)) (P10408 whole entry): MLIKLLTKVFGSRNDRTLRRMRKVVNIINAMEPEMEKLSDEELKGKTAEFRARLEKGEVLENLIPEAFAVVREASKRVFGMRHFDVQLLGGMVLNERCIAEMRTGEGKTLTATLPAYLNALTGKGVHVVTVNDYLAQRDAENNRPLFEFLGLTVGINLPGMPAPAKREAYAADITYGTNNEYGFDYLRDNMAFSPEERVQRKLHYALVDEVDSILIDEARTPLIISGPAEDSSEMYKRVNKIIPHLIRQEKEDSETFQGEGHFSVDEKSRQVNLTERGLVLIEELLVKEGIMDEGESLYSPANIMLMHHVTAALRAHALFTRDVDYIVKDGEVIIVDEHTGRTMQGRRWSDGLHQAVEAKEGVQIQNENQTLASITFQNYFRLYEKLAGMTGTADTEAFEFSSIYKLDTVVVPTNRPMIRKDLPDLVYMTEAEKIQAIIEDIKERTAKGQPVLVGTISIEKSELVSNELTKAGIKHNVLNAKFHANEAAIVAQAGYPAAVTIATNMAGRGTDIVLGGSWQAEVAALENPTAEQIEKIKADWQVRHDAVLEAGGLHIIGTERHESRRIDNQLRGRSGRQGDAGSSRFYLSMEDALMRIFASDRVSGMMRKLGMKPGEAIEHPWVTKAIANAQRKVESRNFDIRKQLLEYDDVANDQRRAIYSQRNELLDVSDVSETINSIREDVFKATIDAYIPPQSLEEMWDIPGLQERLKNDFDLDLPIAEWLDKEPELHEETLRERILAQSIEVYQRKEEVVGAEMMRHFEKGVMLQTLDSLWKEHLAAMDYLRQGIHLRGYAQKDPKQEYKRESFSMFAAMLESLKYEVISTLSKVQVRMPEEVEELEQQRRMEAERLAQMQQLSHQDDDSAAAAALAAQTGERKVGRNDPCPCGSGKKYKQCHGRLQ
Experiment [2] addresses T1, Ubiquitin-activating enzyme e1, putative (Leishmania donovani (strain BPK282A1)) (UniProt E9BSI1).
T1 sequence (whole entry): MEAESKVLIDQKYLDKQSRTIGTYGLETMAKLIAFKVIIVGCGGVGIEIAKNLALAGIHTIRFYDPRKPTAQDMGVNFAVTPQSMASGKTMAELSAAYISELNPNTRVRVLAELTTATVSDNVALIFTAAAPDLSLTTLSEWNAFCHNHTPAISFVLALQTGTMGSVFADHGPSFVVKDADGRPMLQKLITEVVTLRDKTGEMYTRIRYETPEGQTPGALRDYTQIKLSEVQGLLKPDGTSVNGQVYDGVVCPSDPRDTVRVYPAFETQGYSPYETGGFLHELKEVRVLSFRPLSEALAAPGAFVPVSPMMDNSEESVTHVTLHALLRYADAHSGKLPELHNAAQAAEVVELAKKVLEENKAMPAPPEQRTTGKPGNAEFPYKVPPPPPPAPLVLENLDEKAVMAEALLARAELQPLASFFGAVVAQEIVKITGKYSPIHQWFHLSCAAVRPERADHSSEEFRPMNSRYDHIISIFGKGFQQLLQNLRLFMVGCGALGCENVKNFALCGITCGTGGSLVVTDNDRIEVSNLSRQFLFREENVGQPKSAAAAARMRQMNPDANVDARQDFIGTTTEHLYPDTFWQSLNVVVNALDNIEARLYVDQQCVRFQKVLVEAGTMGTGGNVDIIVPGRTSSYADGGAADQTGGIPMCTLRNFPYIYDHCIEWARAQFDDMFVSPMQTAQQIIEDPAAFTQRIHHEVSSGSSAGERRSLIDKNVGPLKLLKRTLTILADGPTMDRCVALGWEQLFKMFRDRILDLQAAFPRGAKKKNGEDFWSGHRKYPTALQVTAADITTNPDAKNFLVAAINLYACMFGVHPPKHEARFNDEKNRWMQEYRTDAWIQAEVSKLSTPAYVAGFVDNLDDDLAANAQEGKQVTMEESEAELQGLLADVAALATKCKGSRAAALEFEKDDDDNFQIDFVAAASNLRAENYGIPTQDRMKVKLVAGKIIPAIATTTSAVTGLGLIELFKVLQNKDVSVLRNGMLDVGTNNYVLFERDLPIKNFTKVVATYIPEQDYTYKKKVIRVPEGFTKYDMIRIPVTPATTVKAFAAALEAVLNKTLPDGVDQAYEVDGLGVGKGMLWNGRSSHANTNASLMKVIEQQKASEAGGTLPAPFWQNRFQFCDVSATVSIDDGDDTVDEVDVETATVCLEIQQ
As to the kind of experiment: Leishmania donovani Ubiquitin Activating Enzyme (LdE1). The format is functional. Particulars: 30 µM.

For experiment [3], the target named is AMP-activated protein kinase, AMPK (Homo sapiens) (UniProt P54646+O43741+P54619+Q9UGJ0+Q9Y478+Q13131+Q9UGI9). Nature of the experiment: AMP-dependent Kinase enzyme assay. An in vitro enzyme assay that detects ADP turnover that is directly proportional to AMPK activity. This uses naive AMPK that is activated during the assay with MK-8722. The experiment is classed as functional. Particulars: 30 µM.

The target in experiment [4] is Sialic acid-binding Ig-like lectin 9 (Homo sapiens) (UniProt Q9Y336). As to the kind of experiment: Hs-Siglec9 ALPHAscreen SOP 20170721. Particulars: 10 µM. (In general: Alpha assays give light when donor and acceptor beads are brought close together.)
Sequence of Sialic acid-binding Ig-like lectin 9 (Homo sapiens) (Q9Y336 whole entry): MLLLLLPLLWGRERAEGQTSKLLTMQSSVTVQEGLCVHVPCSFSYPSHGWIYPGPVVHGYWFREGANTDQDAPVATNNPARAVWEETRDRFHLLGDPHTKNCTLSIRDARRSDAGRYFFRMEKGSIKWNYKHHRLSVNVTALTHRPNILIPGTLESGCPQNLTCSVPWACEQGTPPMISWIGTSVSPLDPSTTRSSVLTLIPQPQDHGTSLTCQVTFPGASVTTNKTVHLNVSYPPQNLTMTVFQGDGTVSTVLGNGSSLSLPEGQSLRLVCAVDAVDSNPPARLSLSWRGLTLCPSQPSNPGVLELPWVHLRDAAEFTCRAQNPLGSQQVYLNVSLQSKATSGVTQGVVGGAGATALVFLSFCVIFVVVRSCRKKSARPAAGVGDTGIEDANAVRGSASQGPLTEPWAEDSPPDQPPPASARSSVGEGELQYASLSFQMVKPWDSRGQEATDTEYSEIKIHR
Another experiment relates to Trypanosoma cruzi. Nature of the experiment: Trypanosoma cruzi phosphomannomutase and mannose-1-phosphate guanylyltransferase assay. The experiment is classed as functional. The conditions noted are these: 10 µM.
For experiment [5], the target named is T2, Arginase-2, mitochondrial (Homo sapiens) (UniProt P78540).
T2 sequence (whole entry): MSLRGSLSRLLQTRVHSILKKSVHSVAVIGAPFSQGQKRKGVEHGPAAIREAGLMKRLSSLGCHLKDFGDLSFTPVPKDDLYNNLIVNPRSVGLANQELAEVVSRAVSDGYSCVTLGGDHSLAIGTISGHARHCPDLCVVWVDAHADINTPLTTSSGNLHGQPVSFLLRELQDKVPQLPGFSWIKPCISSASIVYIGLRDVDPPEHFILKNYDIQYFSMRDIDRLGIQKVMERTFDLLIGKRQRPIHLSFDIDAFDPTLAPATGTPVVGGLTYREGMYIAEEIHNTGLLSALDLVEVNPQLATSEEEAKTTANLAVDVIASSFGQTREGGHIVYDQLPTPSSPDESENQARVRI
Nature of the experiment: in vitro enzyme assay to detect the production of urea directly proportional to the activity of Arginase II. Note: in the data most compounds retested in dose-response had high values. Particulars: 33.3 µM. The experiment is classed as functional.

In experiment [6] the target is T3, Proteasome subunit beta (Trypanosoma cruzi) (UniProt O96673).
T3 sequence (whole entry): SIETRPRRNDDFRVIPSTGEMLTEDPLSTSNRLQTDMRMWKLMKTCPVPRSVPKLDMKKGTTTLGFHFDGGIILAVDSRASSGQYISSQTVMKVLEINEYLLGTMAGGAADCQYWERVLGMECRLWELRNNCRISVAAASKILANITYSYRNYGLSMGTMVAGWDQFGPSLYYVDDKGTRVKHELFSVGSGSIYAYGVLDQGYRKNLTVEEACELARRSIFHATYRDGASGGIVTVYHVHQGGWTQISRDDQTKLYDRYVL
As to the kind of experiment: Trypanosoma cruzi proteasome chymotrypsin-like activity (TcProtChymo) assay. Note: in the data most compounds retested in dose-response had high values. The format is functional. Particulars: 9.37 µM.

Another experiment is filed under the species Homo sapiens. Nature of the experiment: To identify inhibition of the IFN signalling (Jak-Stat) pathway via expression of an eGFP reporter gene under the control of an IFN-stimulated response element (ISRE) containing MxA promoter. Particulars: 30 µM. The format is functional. (A reporter such as luciferase makes a cellular process visible.)
In experiment [7] the target is T4, Tyrosyl-tRNA synthetase, putative (Trypanosoma cruzi (strain CL Brener)) (UniProt Q4DSP6).
T4 sequence (whole entry): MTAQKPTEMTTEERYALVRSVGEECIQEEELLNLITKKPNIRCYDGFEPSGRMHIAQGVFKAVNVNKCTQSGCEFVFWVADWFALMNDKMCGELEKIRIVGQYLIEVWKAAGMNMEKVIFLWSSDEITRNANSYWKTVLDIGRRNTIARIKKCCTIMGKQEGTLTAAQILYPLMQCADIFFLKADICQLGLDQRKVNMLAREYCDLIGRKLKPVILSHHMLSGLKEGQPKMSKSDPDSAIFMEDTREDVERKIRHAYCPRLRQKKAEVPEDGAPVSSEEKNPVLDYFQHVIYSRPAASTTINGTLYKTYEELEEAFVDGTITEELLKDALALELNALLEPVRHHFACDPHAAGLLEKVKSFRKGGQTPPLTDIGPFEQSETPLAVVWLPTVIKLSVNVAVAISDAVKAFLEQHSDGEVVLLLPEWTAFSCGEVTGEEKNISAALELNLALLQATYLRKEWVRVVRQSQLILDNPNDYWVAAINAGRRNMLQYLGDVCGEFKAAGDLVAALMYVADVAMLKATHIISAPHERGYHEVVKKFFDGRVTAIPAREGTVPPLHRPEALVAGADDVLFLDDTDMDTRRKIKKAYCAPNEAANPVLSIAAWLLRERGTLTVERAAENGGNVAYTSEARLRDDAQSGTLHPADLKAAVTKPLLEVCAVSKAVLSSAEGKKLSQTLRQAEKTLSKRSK
Nature of the experiment: Trypanosoma cruzi tyrosyl tRNA synthetase (TcYRS) _High Tyrosine SOP. Note: in the data most compounds retested in dose-response had high values. Particulars: 30 µM. The experiment is classed as functional.

Experiment [8] deals with T4, Tyrosyl-tRNA synthetase, putative (Trypanosoma cruzi (strain CL Brener)). As to the kind of experiment: Trypanosoma cruzi tyrosyl tRNA synthetase (TcYRS) SOP. The format is functional. Particulars: 30 µM.
For experiment [9], the target named is Chromo domain-containing protein 1 (Saccharomyces cerevisiae (strain ATCC 204508 / S288c) (Baker's yeast)) (UniProt P32657). As to the kind of experiment: ScCHD-1 Enzyme Inhibition Assay. Note: in the data most compounds retested in dose-response had high values. The experiment is classed as functional. The conditions noted are these: 30 µM.
Sequence of Chromo domain-containing protein 1 (Saccharomyces cerevisiae (strain ATCC 204508 / S288c) (Baker's yeast)) (P32657 whole entry, the tested form may be a part): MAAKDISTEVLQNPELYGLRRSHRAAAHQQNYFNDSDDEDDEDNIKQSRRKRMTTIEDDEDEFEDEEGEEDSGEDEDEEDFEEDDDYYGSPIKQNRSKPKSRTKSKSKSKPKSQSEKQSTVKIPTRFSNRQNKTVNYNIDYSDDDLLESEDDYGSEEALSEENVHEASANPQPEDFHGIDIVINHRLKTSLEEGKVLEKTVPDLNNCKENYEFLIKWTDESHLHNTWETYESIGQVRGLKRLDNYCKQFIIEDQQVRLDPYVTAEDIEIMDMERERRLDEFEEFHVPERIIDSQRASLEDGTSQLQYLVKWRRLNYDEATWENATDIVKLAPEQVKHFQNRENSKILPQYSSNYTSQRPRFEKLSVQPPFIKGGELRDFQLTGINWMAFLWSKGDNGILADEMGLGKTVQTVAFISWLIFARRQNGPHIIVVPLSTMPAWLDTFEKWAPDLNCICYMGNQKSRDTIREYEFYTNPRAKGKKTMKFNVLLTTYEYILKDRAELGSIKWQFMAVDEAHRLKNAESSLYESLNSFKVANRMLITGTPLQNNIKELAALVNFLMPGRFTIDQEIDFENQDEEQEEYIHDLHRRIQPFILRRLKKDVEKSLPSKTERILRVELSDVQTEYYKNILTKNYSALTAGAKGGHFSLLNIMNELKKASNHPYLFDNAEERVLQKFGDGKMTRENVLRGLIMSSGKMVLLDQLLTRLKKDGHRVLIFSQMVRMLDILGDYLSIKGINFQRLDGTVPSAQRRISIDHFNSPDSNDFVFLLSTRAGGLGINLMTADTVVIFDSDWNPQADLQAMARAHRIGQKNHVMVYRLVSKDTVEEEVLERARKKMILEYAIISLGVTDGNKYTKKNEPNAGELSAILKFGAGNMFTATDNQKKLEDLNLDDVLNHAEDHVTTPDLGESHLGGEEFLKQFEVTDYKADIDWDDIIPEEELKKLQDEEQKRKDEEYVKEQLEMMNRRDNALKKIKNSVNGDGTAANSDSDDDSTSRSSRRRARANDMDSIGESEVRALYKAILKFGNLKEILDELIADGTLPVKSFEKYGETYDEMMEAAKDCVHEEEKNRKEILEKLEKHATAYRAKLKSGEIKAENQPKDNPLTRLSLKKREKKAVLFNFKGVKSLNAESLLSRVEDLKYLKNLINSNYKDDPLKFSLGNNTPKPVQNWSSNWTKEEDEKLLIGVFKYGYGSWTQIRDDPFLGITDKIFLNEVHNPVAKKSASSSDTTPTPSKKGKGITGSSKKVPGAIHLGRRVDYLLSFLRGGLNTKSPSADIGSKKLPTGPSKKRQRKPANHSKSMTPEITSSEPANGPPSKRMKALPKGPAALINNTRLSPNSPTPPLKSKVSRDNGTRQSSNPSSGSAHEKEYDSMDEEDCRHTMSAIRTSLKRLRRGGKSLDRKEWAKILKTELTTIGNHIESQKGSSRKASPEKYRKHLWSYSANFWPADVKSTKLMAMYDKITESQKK

`CN1CC(=O)N(c2cccc(F)c2)CC12CCN(S(C)(=O)=O)C2` (stereo not given): the Percent Effect was -4.45% in [1]; 10.8% in experiment [2]; 2.57% in experiment [3]; 0.944% in [4]; -1.07% with Trypanosoma cruzi; 3.5% in experiment [5]. Also, the Percent Effect in experiment [6] was 18.8%; in the experiment filed under Homo sapiens it was -6.25%; in [7], 4.32%; in experiment [8] it was 10.3%; in [9] it was -1.22%.
In the case of `CC(C)(C)NC(=O)NC(=O)CNC(C)(C)c1ccc2c(c1)OCCO2`, the Percent Effect in experiment [1] is -5.89%; in experiment [2] it was 13.5%; in [3], -6.92%; in experiment [4] it was 1.3%; in the experiment on Trypanosoma cruzi it was 0.472%; in experiment [5], -4.01%. Besides, the Percent Effect in [6] is 6.67%; in the experiment filed under Homo sapiens it was 11.6%; in experiment [7], 4.43%; in experiment [8] it was 13.6%; in experiment [9] it was -5.2%.
`Cc1nc(CN2CCc3ncnc(C)c3CC2)cs1`: the Percent Effect in experiment [1] was -4.35%; in [2], 0%; in experiment [3], 0.161%; in experiment [4], 1.66%; with Trypanosoma cruzi, 4.99%; in experiment [5], 3.5%. For the same molecule, the Percent Effect in experiment [6] was 10.3%; in the experiment filed under Homo sapiens, -27.4%; in experiment [7], 2.16%; in [8] it was 7.69%; in [9] it was 4.23%.
Regarding `Cc1cnn(CC2CCCN2C(=O)c2cc3ccccc3[nH]c2=O)c1` (stereo not given), the Percent Effect in experiment [1] is -8.51%; in [2], 7.79%; in [3], -12.6%; in [4], -10%; in the experiment on Trypanosoma cruzi, -5.97%; in experiment [5] it was -1.9%. The Percent Effect in experiment [6] was 8.49%; in the experiment listed under Homo sapiens, 15%; in experiment [7] it was 1.91%; in experiment [8], 7.06%; in experiment [9] it was -15.3%.
As for `COCC(=O)N1CC[C@@H]2O[C@H](COCc3ccncc3)CC[C@@H]21`, the Percent Effect is -3.69% in [1]; 18.9% in experiment [2]; 10.4% in experiment [3]; -8.21% in experiment [4]; -4.2% in the experiment on Trypanosoma cruzi; 9.24% in experiment [5]. The Percent Effect is 16.6% in experiment [6]; -0.209% in the experiment filed under Homo sapiens; 1.08% in experiment [7]; 17.9% in [8]; -0.872% in [9].
For `COc1ccc(F)cc1C(C)NC(=O)Nc1nnc(C)s1` (stereo not given), the Percent Effect is -1.41% in experiment [1]; 10.8% in [2]; -8.69% in [3]; 27.9% in experiment [4]; 4.99% with Trypanosoma cruzi; 13.7% in experiment [5]. Further, the Percent Effect in [6] came to 9.7%; in the experiment listed under Homo sapiens, 17.2%; in experiment [7] it was 5.38%; in [8] it was 16.1%; in experiment [9], 3.4%.
Turning to `O=C(Cn1ccc2ccc(Br)cc21)NC[C@@H]1CCCN2CCCC[C@H]12`, the Percent Effect was -9.26% in experiment [1]; -4% in [2]; 0.939% in experiment [3]; -2.99% in experiment [4]; -5.5% in the experiment on Trypanosoma cruzi; -12.8% in [5]. In addition, the Percent Effect in [6] is 2.03%; in the experiment listed under Homo sapiens, 7.57%; in experiment [7] it was 0%; in [8], -56.4%; in experiment [9] it was -8.03%.
In the case of `CCn1cc(NC(=O)NCC(C)O)cn1` (stereo not given), the Percent Effect in experiment [1] was -0.762%; in experiment [2], 17.7%; in experiment [3] it was -8.6%; in experiment [4] it was -3.54%; in the experiment with Trypanosoma cruzi, -0.85%; in experiment [5], 4.18%. The Percent Effect in experiment [6] is 5.65%; in the experiment listed under Homo sapiens, 1.36%; in experiment [7], 8.37%; in experiment [8], -24.1%; in experiment [9], -7.2%.
Turning to `Cc1cc(-c2cnc(N3CCNC(=O)C3)nc2-c2ccc(C)o2)on1`, the Percent Effect in [1] is -8.2%; in experiment [2], 21.3%; in experiment [3] it was 3.79%; in experiment [4], 11.1%; in the experiment on Trypanosoma cruzi it was 1.38%; in experiment [5] it was -6.76%. In addition, the Percent Effect is 11.4% in experiment [6]; 29.2% in the experiment listed under Homo sapiens; 5.32% in experiment [7]; 11.5% in experiment [8]; -16.5% in [9].
Turning to `CC(NC(=O)NCCCn1cncn1)c1ccc2c(c1)OCCO2` (stereo not given), the Percent Effect in experiment [1] is -1.3%; in experiment [2], 18.9%; in experiment [3] it was -2.43%; in experiment [4], 0.133%; with Trypanosoma cruzi, -3.81%; in [5], -1.66%. Further, the Percent Effect in experiment [6] was 14.2%; in the experiment listed under Homo sapiens, 6.17%; in [7] it was 2.97%; in experiment [8], 15.8%; in [9], -2.48%.
